# Measured values from PubChem BioAssay (NCATS).
# Results filed as inconclusive are left out. A call without a number means that no potency is given here. A number with no mark means an inactive call. Calls of active or inactive are those of the source. The call rests on the fitted dose curve; in most records, active means well fitted inhibition curve with a large enough effect; inconclusive means small, poorly fitted or top-dose-only effect; inactive means flat fitted curve, though single readings scatter.
# Experiment: Primary qHTS for inhibitors of nuclear receptor binding SET domain protein 2 (NSD2) in an isogenic RCH-ACV NSD2 p.E1099K mutant (9B) (AID 1645876); further: nearly all actives have a fitted effect of over 70% in size
# Conditions: RCH-ACV (leukaemia line) NSD2 E1099K (9B) viability, CellTiter-Glo, 72 h; series mostly up to 44.9 µM
# Potency means the concentration at half of the fitted maximal effect.
Structure (SMILES),Potency,outcome,"activity change, negative = viability loss"
CC1=C2C3OC(=O)C(C)C3(O)CCC2(C)CCC1O (stereo not drawn),inactive,–,–
O=C(OC[C@@]1(O)CO[C@@H](O[C@H]2[C@H](Oc3ccc(O)cc3)O[C@H](CO)[C@@H](O)[C@@H]2O)[C@@H]1O)c1ccc(O)cc1,inactive,–,–
COC(=O)c1cc(OC)c(O[C@@H]2O[C@@H](C)[C@H](O)[C@@H](O)[C@H]2O)c(OC)c1,inactive,–,–
CC(=O)c1cc2c(cc1O)OC(C)(C)C=C2,inactive,–,–
O=C(O)c1ccc(OC2OC(CO)C(O)C(O)C2O)cc1 (stereo not drawn),inactive,–,–
FC(F)(F)c1ccc(Nc2nc(-c3c(C(F)(F)F)nc4ccccn34)cs2)cc1,417 nM (active),–,–
CNC12CC3C[C@@](C)(C1)C[C@](C)(C3)C2,inactive,–,–
C=C[C@]1(C)C[C@H](O)[C@@H]2[C@H](OC(=O)[C@@H]2C)C1/C(C)=C/O[C@@H]1O[C@H](CO)[C@@H](O)[C@H](O)[C@H]1O (stereo partly drawn),inactive,–,–
C[C@@H]1CC[C@]2(C(=O)O)CC[C@]3(C)C(=CCC4[C@@]5(C)C[C@@H](O)[C@H](O)[C@@](C)(CO)C5CC[C@]43C)C2[C@]1(C)O (stereo partly drawn),inactive,–,–
COc1cc(C(=O)OC[C@@]2(O)CO[C@@H](O[C@H]3[C@H](Oc4ccc(C(=O)O)cc4OC)O[C@H](CO)[C@@H](O)[C@@H]3O)[C@@H]2O)ccc1O,inactive,–,–
CC(/C=C/C1=CC2=CC(=O)C(C)(O)C(O)C2=CO1)=C\C(C)CCO (stereo not drawn),inactive,–,–
CC(Nc1ncnc2nc[nH]c12)c1cc2cccc(Cl)c2c(=O)n1-c1ccccc1 (stereo not drawn),332 nM (active),–,–
O=C1OCC(c2ccccc2)=C1Cc1ccccc1,inactive,–,–
CC(=O)O[C@H]1[C@H](O[C@H]2[C@@H]3C=CO[C@@H](O[C@@H]4O[C@H](CO)[C@@H](O)[C@H](O)[C@H]4O)[C@@H]3[C@@]3(CO)O[C@@H]23)O[C@@H](C)[C@H](OC(=O)/C=C/c2ccccc2)[C@H]1OC(=O)/C=C/c1ccccc1,–,inactive [at 9.23 µM],–
CC1=C(C)C(=O)OC(C(C)C2CCC3C4C5OC5C5(O)CC(OC6OC(CO)C(OC7OC(C)C(O)C(O)C7O)C(O)C6O)CC(O)C5(C)C4CCC23C)C1 (stereo not drawn),inactive,–,–
CC1=CC(=O)CC(C)(C)[C@H]1/C=C/C(CO)O[C@@H]1O[C@H](CO)[C@@H](O)[C@H](O)[C@H]1O (stereo partly drawn),inactive,–,–
COc1cc(O)c2c(c1)C1=C[C@H](O)[C@@H](O)C[C@]1(C)OC2=O,inactive,–,–
COC(=O)CCC(=O)OC[C@]1(C)CCC[C@@]2(C)C3CC[C@]4(C)C=CC3(CCC12)C4 (stereo partly drawn),inactive,–,–
C=C(CO)C12OC1C1(C)C(=CC2=O)C(O)C(O)CC1C (stereo not drawn),inactive,–,–
CC1C=CC2CCCCC2C1CCC1CC(O)CC(=O)O1 (stereo not drawn),inactive,–,–
CC(C)(O)C1CCC(C)(C2CCC3(C)C4CCC5C(C)(C(=O)OC6OC(CO)C(O)C(O)C6O)C(O)CC(O)C56CC46CCC23C)O1 (stereo not drawn),inactive,–,–
CC(=O)O[C@@](C)(C(=O)/C=C/C(C)(C)O)[C@H]1[C@H](O)C[C@@]2(C)[C@@H]3CC=C4[C@@H](C=C(O)C(=O)C4(C)C)[C@]3(C)C(=O)C[C@]12C,502 nM (active),–,–
C=C1C[C@]23C[C@H]1[C@@H](O)C[C@H]2[C@@]12C=C[C@H](O)[C@@](C)(C(=O)O1)[C@H]2[C@@H]3C(=O)O,inactive,–,–
CC1(C)CC[C@]2(C(=O)O[C@@H]3O[C@H](CO)[C@@H](O)[C@H](O)[C@H]3O)CC[C@]3(C)C(=CCC4[C@@]5(C)C[C@@H](O)[C@H](O)[C@](C)(C=O)C5CC[C@]43C)[C@@H]2[C@@H]1O (stereo partly drawn),inactive,–,–
C[C@]12C=C[C@@]3(CCC4[C@](C)(CO)CCC[C@@]4(C)C3CC1)C2 (stereo partly drawn),inactive,–,–
C[C@@H]1O[C@@H](O[C@@H]2[C@@H](O)[C@H](O[C@H]3[C@H](O[C@H]4CC[C@@]5(C)C(CC[C@]6(C)C5CC=C5[C@@H]7CC(C)(C)CC[C@]7(C(=O)O[C@@H]7O[C@H](CO)[C@@H](O)[C@H](O)[C@H]7O[C@@H]7O[C@@H](C)[C@H](O[C@@H]8O[C@@H](C)[C@H](O)[C@@H](O)[C@H]8O)[C@@H](O)[C@H]7O)CC[C@]56C)[C@@]4(C)CO)O[C@H](C(=O)O)[C@@H](O)[C@@H]3O)O[C@H](CO)[C@H]2O)[C@H](O)[C@H](O)[C@H]1O (stereo partly drawn),–,–,-0.268% [at 9.23 µM]
C[C@H](NC(c1cccc2[nH]c(=O)c(=O)[nH]c12)P(=O)(O)O)c1ccc(Br)cc1 (stereo partly drawn),inactive,–,–
CC1(C)CCC2(C(=O)OC3OC(CO)C(O)C(O)C3O)CCC3(C)C(=CCC4C5(C)CCC(OC6OC(C(=O)O)C(OC7OC(CO)C(O)C(O)C7O)C(OC7OC(CO)C(O)C(O)C7O)C6O)C(C)(C)C5CCC43C)C2C1 (stereo not drawn),–,–,-4.92% [at 9.23 µM]
